The values below come from PubChem BioAssay (Tox21).

Several values for one entry are separate records, joined by “and”; a condition that tells them apart may be missing. Equal entries are not always repeated. Records with an inconclusive call do not appear. Activity calls are given as the source filed them. Unless noted, calls follow the shape of the dose curve; as a rule, active = well fitted curve in the direction sought with a large enough effect in the repeat runs; inconclusive = weak or mixed curves; inactive = no such curve, though single readings can be large; an effect the other way counts as inactive or inconclusive.

Test [1] in a line: qHTS assay to identify small molecule agonists of the peroxisome proliferator-activated receptor delta (PPARd) signaling pathway - cell viability counter screen (AID 743211). Also: nearly all actives have a fitted effect of over 55% in size. Also: potency is read from the fitted curve at half-maximal effect. Summed up: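 Multiplexed format: after the 2 h room-temperature LiveBLAzer B/G FRET step, CellTiter-Glo was added to the same wells. Luminescence after 30 min gave cell viability; compound exposure was 17 h at 37C.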

Test [2] can be described thus: qHTS assay to identify small molecule antagonists of the peroxisome proliferator-activated receptor delta (PPARd) signaling pathway - cell viability counter screen (AID 743213). Also: nearly all actives have a fitted effect of over 50% in size. Also: potency is read from the fitted curve at half-maximal effect. Summed up: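 In this counter screen, HEK293H cells carrying a UAS-beta-lactamase reporter are co-treated with test compounds and 300 nM L165041 (final) for 17 h at 37 C; cell viability is quantified by CellTiter-Glo luminescence.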

Test [3] concerns the target Bile acid receptor (Homo sapiens) (UniProt Q96RI1). Description: qHTS assay to identify small molecule agonists of the farnesoid-X-receptor (FXR) signaling pathway (AID 743220; active = well fitted activation curve with a large enough effect in the signal ratio in the repeat runs, not every such curve was filed as active; the % refers to the signal ratio). The essentials:
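FXR-UAS-bla HEK 293T cells carrying a UAS-driven beta-lactamase reporter were plated for 5 h at 37C/5% CO2, then exposed to DMSO-dissolved Tox21 10K compounds for 16 h at 37C. A LiveBLAzer B/G FRET substrate was loaded for 2 h at room temperature before fluorescence reading.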

A short description of test [4]: qHTS assay to identify small molecule antagonists of the farnesoid-X-receptor (FXR) signaling pathway - cell viability counter screen (AID 743221; active = well fitted cell-killing curve with a large enough effect in the repeat runs, not every such curve was filed as active; also: nearly all actives have a fitted effect of over 50% in size; also: potency is read from the fitted curve at half-maximal effect). Summed up: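 CellTiter-Glo, 30 min RT, luminescence; same wells as the LiveBLAzer FRET read. Cells: FXR-UAS-bla HEK 293T. Treatment: compound with chenodeoxycholic acid 50 uM final, 16 h at 37 C.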
Test [5] deals with Vitamin D3 receptor (Homo sapiens) (UniProt P11473). Description: qHTS assay to identify small molecule agonists of the vitamin D receptor (VDR) signaling pathway (AID 743222; calls by dose curve; also: potency is read from the fitted curve at half-maximal effect). Summed up: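 Following 4 h attachment at 37C, VDR-bla cells (2,000 per well) received DMSO-dissolved compounds or controls. After 16 h incubation, LiveBLAzer B/G FRET substrate was added and fluorescence read 2 h later at room temperature.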
Vitamin D3 receptor (Homo sapiens), sequence (P11473 whole entry, looked up): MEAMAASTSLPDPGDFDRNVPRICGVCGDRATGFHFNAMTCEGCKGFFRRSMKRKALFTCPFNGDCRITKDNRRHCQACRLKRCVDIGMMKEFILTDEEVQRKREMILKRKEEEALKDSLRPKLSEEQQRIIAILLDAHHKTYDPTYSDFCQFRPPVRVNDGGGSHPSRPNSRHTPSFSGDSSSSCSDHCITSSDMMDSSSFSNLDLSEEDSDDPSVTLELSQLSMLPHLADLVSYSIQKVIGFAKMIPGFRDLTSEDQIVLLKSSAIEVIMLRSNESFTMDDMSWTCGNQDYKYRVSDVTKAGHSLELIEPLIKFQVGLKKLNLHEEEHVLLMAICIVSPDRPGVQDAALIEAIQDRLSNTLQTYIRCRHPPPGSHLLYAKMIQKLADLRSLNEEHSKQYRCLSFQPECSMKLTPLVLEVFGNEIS

A short description of test [6]: qHTS assay to identify small molecule agonists of the farnesoid-X-receptor (FXR) signaling pathway - cell viability counter screen (AID 743218). Also: nearly all actives have a fitted effect of over 45% in size. Also: potency is read from the fitted curve at half-maximal effect. The essentials: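 Readout: CellTiter-Glo luminescence, 30 min RT, multiplexed after the FXR-bla FRET reading. HEK 293T FXR-UAS-bla cells received compound 5 h post-plating and were incubated 16 h at 37 C.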
In test [7] the target is Vitamin D3 receptor (Homo sapiens) (UniProt P11473). Description: qHTS assay to identify small molecule antagonists of the vitamin D receptor (VDR) signaling pathway (AID 743223; active = well fitted inhibition curve with a large enough effect in the signal ratio in the repeat runs, not every such curve was filed as active; the % refers to the signal ratio; also: potency is read from the fitted curve at half-maximal effect). The essentials: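 After VDR-bla cells are plated and left 4 h at 37C, DMSO-dissolved compounds and 3 nM (final) calcitriol agonist are added. Incubation continues 16 h at 37C; FRET beta-lactamase substrate then develops 2 h at room temperature.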

Bile acid receptor (Homo sapiens), sequence (Q96RI1 whole entry, looked up): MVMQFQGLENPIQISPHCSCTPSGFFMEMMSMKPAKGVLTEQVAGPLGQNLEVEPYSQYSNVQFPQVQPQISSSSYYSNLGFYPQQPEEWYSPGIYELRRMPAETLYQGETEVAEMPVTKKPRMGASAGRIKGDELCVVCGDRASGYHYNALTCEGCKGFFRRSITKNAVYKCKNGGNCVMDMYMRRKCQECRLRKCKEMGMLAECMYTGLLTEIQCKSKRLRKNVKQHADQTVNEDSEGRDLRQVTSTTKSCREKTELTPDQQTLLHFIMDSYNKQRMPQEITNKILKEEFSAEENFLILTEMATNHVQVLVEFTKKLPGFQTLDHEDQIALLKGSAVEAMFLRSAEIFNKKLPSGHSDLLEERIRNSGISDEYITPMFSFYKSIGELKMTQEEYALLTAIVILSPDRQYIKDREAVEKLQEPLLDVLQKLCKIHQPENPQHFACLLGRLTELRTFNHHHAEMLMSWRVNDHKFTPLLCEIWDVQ

Consider `COc1ccc(/C(=C/C(=O)N2CCOCC2)c2ccc(Cl)cc2)cc1OC`, for which the Potency result in test [1], in test [2], in test [4] and in test [5] was “inactive” in each case. Also, the call in test [3] was inactive.
In the case of `CCOCCOC(C)=O`, the Potency entry in test [1], in test [2], in test [6], in test [4] and in test [5] was “inactive” each time.
`CCOC(=O)CC(=O)CCl`: the Potency result in test [1], in test [2], in test [6], in test [4] and in test [5] was “inactive” in each case.
In the case of `CCCCCCCCCC[N+](C)(C)CCCCCCCCCC`, the Potency in test [1] is 21.9 µM (active); in test [2] it was 19.5 µM (active); in test [6] it was 49 µM (active); in test [4], 54.9 µM (active); in test [7], 43.6 µM (active).
As for `[Hg+2].[I-].[I-]`, the Potency is 2.19 µM (active) in test [1], 3.47 µM (active) in test [2], 3.09 µM (active) in test [6] and 3.89 µM (active) in test [4].
`C=CC(=O)OCC(COC(=O)C=C)(COC(=O)C=C)COC(=O)C=C`: the Potency in test [1] is 6.92 µM (active); in test [2], 12.3 µM (active); in test [6] it was 7.76 µM (active); in test [4], 21.9 µM (active).
On the same counts, the results for `CCN(CC)C(=S)[S-].CCN(CC)C(=S)[S-].[Zn+2]` are 0.545 µM (active), 0.433 µM (active), 3.44 µM (active) and 6.86 µM (active).
Taken in the same sequence, the figures for `O=C(NC(=O)c1c(F)cccc1F)Nc1cc(Cl)c(OC(F)(F)C(F)F)c(Cl)c1` were “inactive”, “inactive”, “inactive” and “inactive”.
Consider `c1ccc2cc3c(cc2c1)-c1cccc2cccc-3c12`, for which the Potency result in test [1], in test [2], in test [6] and in test [4] was “inactive” each time.
In the case of `CC(=O)[O-].[Tl+]`, the Potency entry in test [1], in test [2], in test [6] and in test [4] was “inactive” each time.
For the compound `Clc1ccc(COC(Cn2ccnc2)c2ccc(Cl)cc2Cl)cc1` (centres undefined), the Potency in test [1] was 16.2 µM (active) and 17.3 µM (active) and 21.1 µM (active); in test [2], 40.7 µM (active) and 24.4 µM (active); in test [6], 32.3 µM (active) and 19.4 µM (active) and 26.6 µM (active); in test [4] it was 40.7 µM (active) and 17.3 µM (active) and 26.6 µM (active).
`CCOCn1c(-c2ccc(Cl)cc2)c(C#N)c(Br)c1C(F)(F)F`: the Potency is 19.5 µM (active) in test [1], 30.9 µM (active) in test [2], 12.3 µM (active) in test [6] and 27.5 µM (active) in test [4].
Taken in the same sequence, the figures for `CCC[CH2][Sn]([CH2]CCC)([CH2]CCC)[O]C(=O)c1ccccc1` were 0.616 µM (active), 1.38 µM (active), 0.616 µM (active) and 2.45 µM (active).
Regarding `CCCOCC(=Nc1ccc(Cl)cc1C(F)(F)F)n1ccnc1`, the Potency in test [1] is 13.8 µM (active); in test [2] it was 21.9 µM (active); in test [6] it was 17.4 µM (active); in test [4], 21.9 µM (active); in test [5], 34.6 µM (active).
Take `BrC(Br)C(Br)(Br)Br`: the results for the Potency in test [1] and in test [2] were 49.3 µM (active) and 39.1 µM (active), respectively. Further, the outcome in test [3] was inactive. Further, the Potency entry in test [4] and in test [5] was “inactive” in each case.
As to `C[C@@H]1CC[C@@]2(OC1)O[C@H]1[C@@H](O)[C@H]3[C@@H]4CC[C@H]5C[C@@H](O[C@@H]6O[C@H](CO)[C@H](O[C@@H]7O[C@H](CO)[C@@H](O)[C@H](O[C@@H]8OC[C@@H](O)[C@H](O)[C@H]8O)[C@H]7O[C@@H]7O[C@H](CO)[C@@H](O)[C@H](O[C@@H]8O[C@H](CO)[C@@H](O)[C@H](O)[C@H]8O)[C@H]7O)[C@H](O)[C@H]6O)[C@H](O)C[C@]5(C)[C@H]4CC[C@]3(C)[C@H]1[C@@H]2C`, the Potency was 5.83 µM (active) in test [1], 4.63 µM (active) in test [2], 26.1 µM (active) in test [6] and 23.2 µM (active) in test [4]. Moreover, the Potency result in test [5] was “inactive”.
As to `CN(C)C(=S)[S-].CN(C)C(=S)[S-].[Cu+2]`, the Potency in test [1] is 0.946 µM (active); in test [2] it was 3.36 µM (active); in test [6], 0.946 µM (active); in test [4] it was 2.38 µM (active).
For `CC[C@H](C)[C@H]1O[C@]2(C=C[C@@H]1C)C[C@@H]1C[C@@H](C/C=C(\C)[C@@H](O[C@H]3C[C@H](OC)[C@@H](O[C@H]4C[C@H](OC)[C@@H](O)[C@H](C)O4)[C@H](C)O3)[C@@H](C)/C=C/C=C3\CO[C@@H]4[C@H](O)C(C)=C[C@@H](C(=O)O1)[C@]34O)O2`, the Potency was 11.5 µM (active) in test [1], 9.15 µM (active) in test [2], 12.9 µM (active) in test [6] and 12.9 µM (active) in test [4].
As to `O=CC(Br)(Br)Br`, the Potency in test [1] is 17.3 µM (active); in test [2] it was 48.8 µM (active); in test [6], 13.8 µM (active); in test [4] it was 24.5 µM (active).
`CN(C)S(=O)(=O)N(SC(F)(Cl)Cl)c1ccccc1`: the Potency in test [1] was 24.5 µM (active); in test [2], 27.5 µM (active); in test [6], 38.9 µM (active); in test [4], 43.6 µM (active).
`ClC1=C(Cl)C2(Cl)C3C(Cl)C(Cl)CC3C1(Cl)C2(Cl)Cl` (centres undefined): the Potency in test [1] was 21.8 µM (active) and 24.5 µM (active); in test [2], 49 µM (active); in test [6], 48.8 µM (active) and 54.9 µM (active); in test [4] it was 61.6 µM (active). In addition, in test [5], the Potency entry was “inactive”.
On to `CCN`, for which the Potency result in test [1], in test [2], in test [6] and in test [4] was “inactive” in each case.
For the compound `N#CC(Cl)Cl`, the Potency entry in test [1], in test [2], in test [6], in test [4] and in test [5] was “inactive” in each case.
Consider `[Cd+2].[Cl-].[Cl-]`, for which the Potency is 2.21 µM (active) and 1.38 µM (active) in test [1]; 7.83 µM (active) and 1.23 µM (active) in test [2]; 11.1 µM (active) and 6.16 µM (active) in test [6]; 12.4 µM (active) and 19.5 µM (active) in test [4].
`CC(=O)[O-].CC(=O)[O-].[Hg+2]`: the Potency in test [1] was 1.74 µM (active); in test [2], 3.47 µM (active); in test [6], 1.1 µM (active); in test [4], 3.09 µM (active).
